What was measured:
Settings in all cases: concentration: 1 μM, replicates: in singlicate; n = 1
[1] = test system: MAPKAPK5
[2] = test system: MARK1
[3] = test system: MARK2
[4] = test system: MARK3
[5] = test system: MARK4
[6] = test system: MAST1
[7] = test system: T1, MEK1
T1 construct: gene MAP2K1

[8] = test system: T2, MEK2
T2 construct: gene MAP2K2

[9] = test system: T3, MEK3
T3 construct: gene MAP2K3

[10] = test system: T4, MEK4
T4 construct: gene MAP2K4
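Also: KINOMEscan kinase panel screen.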

| SMILES | %Inh [1] | %Inh [2] | %Inh [3] | %Inh [4] | %Inh [5] | %Inh [6] | %Inh [7] | %Inh [8] | %Inh [9] | %Inh [10] |
| --- | --- | --- | --- | --- | --- | --- | --- | --- | --- | --- |
| CNc1nccc(-c2ccc3c(N)n[nH]c3c2)n1 [GSK2206003] | 0% | 0% | 25% | 0% | 0% | 0% | 0% | 5% | 34% | 22% |
| Cc1cccc(Nc2nc(NCCN)ncc2C(N)=O)c1 [GSK1292139] | 44% | 0% | 39% | 7% | 0% | 0% | 0% | 9% | 94.9% | 55% |
| Fc1cc(Cl)ccc1Nc1ccnc2cc(-c3ccc(CN4CCOCC4)o3)ccc12 [GW560109] | 0% | 0% | 0% | 2% | 0% | 3% | 0% | 38% | 0% | 31% |
| CC(C)c1nc(-c2ccc(F)c(NS(=O)(=O)c3c(F)cccc3F)c2)c(-c2ccnc(Nc3ccc(N4CCOCC4)nc3)n2)s1 [GSK1804250] | 0% | 0% | 15% | 0% | 16% | 0% | 17% | 27% | 19% | 100% |
| O=C(O)C(F)(F)F.O=c1[nH]ccc2nc(N[C@@H]3CCNC3)nc(Nc3ccc4c(c3)S(=O)(=O)CC4)c12 [GSK2181306] | 90.4% | 65% | 91.7% | 70% | 81% | 12% | 97.5% | 94.7% | 93.5% | 91% |
| COc1cccc(C2=C(Nc3cccc(O)c3)C(=O)NC2=O)c1 [SB-390771] | 0% | 0% | 0% | 1% | 8% | 4% | 0% | 0% | 0% | 0% |
| O=C(Nc1n[nH]c2nc(-c3cccc(O)c3)ccc12)C1CC1 [SB-711805] | 3% | 31% | 30% | 0% | 0% | 42% | 10% | 10% | 41% | 12% |
| Cn1cc(-c2ccc3c(c2)CCN3C(=O)Cc2cc(F)cc(C(F)(F)F)c2)c2c(N)ncnc21 [GSK2635225] | 0% | 0% | 9% | 0% | 2% | 0% | 0% | 0% | 0% | 29% |
| CCn1c(-c2nonc2N)nc2c(-c3ccccc3)ncc(OCCCN)c21.O=C(O)C(F)(F)F.O=C(O)C(F)(F)F [GSK260205] | 0% | 0% | 0% | 0% | 0% | 28% | 0% | 0% | 0% | 13% |
| COc1ccc(NC(=O)c2ccoc2)cc1-c1ccc(C(=O)NCC2CC2)cc1 [GW810437] | 0% | 17% | 0% | 47% | 18% | 56% | 13% | 24% | 36% | 0% |
| CSc1ccc(NC2=C(c3ccc(Cl)cc3)C(=O)NC2=O)cc1 [SB-317658] | 0% | 3% | 0% | 28% | 21% | 23% | 3% | 6% | 0% | 0% |
| Nc1ncc(-c2ccc3nccc(-c4ccncc4)c3c2)cc1S(=O)(=O)N1CCCCC1 [GSK1693850] | 0% | 0% | 15% | 0% | 0% | 0% | 0% | 0% | 13% | 33% |
| Cc1ccc(Nc2ccnc(Nc3ccc(C)c(F)c3)n2)cc1O.Cl [GW582868] | 0% | 0% | 0% | 0% | 0% | 28% | 0% | 0% | 13% | 28% |
| CC(C)(C)c1ccc(C(=O)Nc2cn3cc(-n4ccnc4)ccc3n2)cc1 | 0% | 0% | 3% | 0% | 0% | 38% | 5% | 6% | 0% | 38% |
| CC(C)NCC(Cc1ccccc1)NC(=O)c1cc(Br)c(-c2ccnc3[nH]ccc23)s1.Cl.Cl (stereo not drawn) [GSK1383281] | 0% | 11% | 31% | 60% | 0% | 0% | 0% | 0% | 87% | 39% |
| Cc1ccc(NC(=O)c2cccc(N3CCCCC3)c2)cc1-c1ccc(C(=O)NCC2CC2)cc1 [GSK1917008] | 0% | 0% | 0% | 20% | 10% | 0% | 0% | 0% | 0% | 8% |
| COc1cc(Nc2ccnc3cc(-c4ccncc4)ccc23)cc(OC)c1OC.Cl [GW494610] | 0% | 1% | 0% | 0% | 9% | 15% | 14% | 0% | 0% | 27% |

| SMILES | %Inh [1] | %Inh [2] | %Inh [3] | %Inh [4] | %Inh [5] | %Inh [6] | %Inh [7] | %Inh [8] | %Inh [9] | %Inh [10] |
| --- | --- | --- | --- | --- | --- | --- | --- | --- | --- | --- |
| CCNc1nccc(-c2c(-c3ccc(F)cc3)ncn2C2CCN(C)CC2)n1 | 0% | 0% | 0% | 0% | 0% | 46% | 4% | 15% | 0% | 0% |
| CCOc1nccc(-c2c(-c3ccc(F)cc3)ncn2C2CCNCC2)n1 [SB-249175] | 39% | 3% | 29% | 0% | 0% | 0% | 28% | 31% | 43% | 21% |
| CN1CCN(Cc2ccc(NC(=O)Nc3ccc(N(C)c4ccnc(Nc5ccc(CS(C)(=O)=O)cc5)n4)cc3)cc2)CC1.Cl [GW827654] | 13% | 32% | 60% | 61% | 31% | 32% | 1% | 25% | 74% | 86% |
| O=C(Nc1c(F)cccc1F)c1cc(C(=O)c2ccccc2F)c[nH]1 [GSK1326180] | 0% | 0% | 0% | 3% | 9% | 0% | 0% | 0% | 0% | 10% |
| Cc1ccc(NC(=O)c2ccnc(N3CCCCC3)c2)cc1-c1ccc(C(=O)NCC2CC2)cc1 [GW775610] | 5% | 0% | 14% | 0% | 2% | 37% | 4% | 0% | 45% | 0% |
| Cl.Cl.NCC(NC(=O)c1cc(-c2cccnc2)c(-c2ccnc3[nH]ccc23)s1)c1ccccc1 (stereo not drawn) [GSK1323434] | 0% | 0% | 40% | 0% | 8% | 0% | 0% | 0% | 39% | 25% |
| COc1cccc(-c2nc(-c3ccccc3)[nH]c2-c2ccncc2)c1 [SB-610250] | 0% | 0% | 0% | 0% | 0% | 22% | 0% | 0% | 0% | 0% |
| Cc1ccc(O)cc1Nc1ccnc2cc(-c3ccc(CN4CCCCC4)o3)ccc12 [GW557777] | 0% | 8% | 8% | 0% | 0% | 0% | 17% | 30% | 2% | 0% |
| CN(C)CCOc1ccc(-c2cc(-c3ccc(Cl)c(O)c3)c(-c3ccncc3)[nH]2)cc1.Cl.Cl [SB-684387] | 29% | 0% | 14% | 14% | 0% | 52% | 0% | 35% | 5% | 10% |
| CN(C)CCNS(=O)(=O)c1ccc(-c2ccnc3[nH]ccc23)cc1 [GSK977620] | 0% | 8% | 31% | 13% | 2% | 0% | 0% | 0% | 10% | 19% |
| c1ccc(Oc2ccc(Nc3ccnc4cc(-c5ccc(CN6CCCCC6)o5)ccc34)cc2)nc1 [GW567143] | 0% | 0% | 0% | 0% | 5% | 0% | 95.3% | 97.1% | 0% | 0% |
| O=C(Nc1n[nH]c2nc(-c3ccccc3)ccc12)C1CC1 [SB-708999] | 0% | 0% | 0% | 0% | 8% | 22% | 6% | 0% | 0% | 0% |
| COc1cccc2c(-c3ccncc3)c(-c3ccc(F)cc3)nn12 [GW468513] | 0% | 0% | 0% | 0% | 3% | 15% | 0% | 1% | 0% | 19% |
| COc1cc(Nc2nccc(N3CCC(NC(=O)Nc4ccc5c(c4)OCO5)C3)n2)cc(OC)c1OC (stereo not drawn) [GSK1379766] | 0% | 4% | 0% | 0% | 1% | 0% | 0% | 0% | 2% | 8% |
| Cn1cc(-c2cnc(N)c3c(-c4ccc5c(c4)CCN5C(=O)Cc4ccccc4)csc23)cn1 [GSK2593074] | 0% | 0% | 5% | 0% | 9% | 25% | 36% | 23% | 23% | 56% |
| COC(=O)Nc1nc2ccc(Oc3ccc(NC(=O)Nc4cc(C(F)(F)F)ccc4F)cc3)cc2[nH]1.Cl [GW654607] | 0% | 0% | 0% | 0% | 0% | 0% | 0% | 0% | 0% | 15% |
